Results reported in PubChem BioAssay AID1814 (Broad Institute, 2009).
Out of some 300,000 compounds screened, about 22,000 (7.3%) were called active. Not shown: some 2% with an inconclusive outcome. This is one part of a sample in which actives are shown more often than they occur. Unmarked numbers belong to inactive results. Cut-off read from the data, not from the text of the source: active = activity score below about -60%; inconclusive = mostly about -28% to -61%; inactive = positive scores.

Experiment: Activators via SNCA 5'UTR binding, MLPCN (AID 1814)
Details: alpha-synuclein 5'UTR reporter, activators screen; active compounds read low; tested at 7.5 µM

Which activity score does the source give for `CSc1ccccc1OCc1cc(C(=O)N2C[C@H]3CC[C@H]2C3)no1` here?
Its activity score is -85.5% (active).

Which activity score does the source give for `O=C(Nc1cc(C(F)(F)F)ccc1Cl)c1cc(C2CC2)on1` here?
The activity score was -77.3% (active).

Which activity score does the source give for `O=C(Nc1cccc(-c2nc3ncccc3o2)c1)c1ccco1` here?
The activity score was -72.9% (active).

With `c1c2c(cc3sc(N4CCCCC4)nc13)OCCO2` as the compound, how does the activity score read?
Its activity score is 107%.

For `Clc1cccc(Cl)c1Cn1nnc(-c2cccs2)n1`, which activity score is on record?
Its activity score is -162% (active).

For `CCN(CC)c1ccc(/C=N/NC(=O)c2cnccn2)c(O)c1`, which activity score is on record?
The activity score was 72.3%.

For `Cc1nc2ccccc2nc(=O)c1NNc1ccc([N+](=O)[O-])cc1`, which activity score is on record?
The activity score was -109% (active).

With `COc1ccc(Cc2nnc(N/N=C/c3ccccc3O)[nH]c2=O)cc1OC` as the compound, how does the activity score read?
Its activity score is 91.4%.

For `Brc1ccc(C2CC(c3ccccc3)=Nc3ccccc3N2)cc1` (stereo unspecified), which activity score is on record?
The activity score was -141% (active).

With `O=c1c2c(nc3cc(-c4cccc(Cl)c4)[nH]n13)CCCC2` as the compound, how does the activity score read?
Its activity score is 18.5%.

With `CN1CCN(CCCNC(=O)c2ccc(/C=C3\Oc4ccccc4N(Cc4ccc(Cl)cc4)C3=O)cc2)CC1` as the compound, how does the activity score read?
The activity score was 96.5%.

For `CCn1nccc1C(=O)Nc1ccc(Cl)c(Cl)c1`, which activity score is on record?
The activity score was -89.2% (active).

Which activity score does the source give for `O=C(N/N=C/c1ccc(Cl)c(Cl)c1)c1ccc2nc[nH]c2c1` here?
The activity score was -191% (active).

Which activity score does the source give for `COc1ccc(C(=O)c2c3ccc([N+](=O)[O-])cc3[n+]([O-])n2CCCN)cc1` here?
Its activity score is 63.1%.

For `CCOC(=O)c1cnc2[nH]c3ccccc3n2c1=O`, which activity score is on record?
Its activity score is -85.9% (active).

With `COc1ccc2nc(NC(=O)NC3CCCCC3)sc2c1` as the compound, how does the activity score read?
The activity score was -186% (active).

Which activity score does the source give for `CCN1CCN(C(C(=O)NC2CCCC2)c2cc3c(cc2[N+](=O)[O-])OCO3)CC1` (stereo unspecified) here?
Its activity score is -63% (active).

Which activity score does the source give for `O=[N+]([O-])c1ccc(N/N=C/c2ccccc2)cc1` here?
The activity score was -210% (active).

With `COc1ccc2cc(C(=O)NCC3CCCO3)[nH]c2c1` (stereo unspecified) as the compound, how does the activity score read?
Its activity score is -90.6% (active).

For `COC(=O)c1ccc(CSc2nncn2C)cc1`, which activity score is on record?
The activity score was -112% (active).

For `CCN1/C(=C/C(=S)Nc2ccccc2)Sc2ccccc21`, which activity score is on record?
The activity score was -111% (active).

With `CC(C)(C)c1ccc(C(=O)NCc2ccco2)cc1` as the compound, how does the activity score read?
The activity score was -180% (active).

For `Cc1ccc(NC(=O)c2cc(-c3ccccc3O)n[nH]2)cc1C`, which activity score is on record?
Its activity score is -129% (active).

With `CC12CCC(C(=O)N(NC(=O)c3ccccc3O)C1=O)C2(C)C` (stereo unspecified) as the compound, how does the activity score read?
Its activity score is 67.6%.

Which activity score does the source give for `COCCN(C(=O)c1ccco1)c1nnc(-c2ccc(OC)cc2)s1` here?
The activity score was -68.7% (active).

Which activity score does the source give for `COc1ccc(CCn2c(=N)c(C(=O)NCc3ccco3)cc3c(=O)n4cccc(C)c4nc32)cc1` here?
Its activity score is -87.1% (active).

For `Cn1c(=O)n(C)c2cc(C(=O)Nc3ccc4c(c3)OCO4)ccc21`, which activity score is on record?
Its activity score is -191% (active).

For `COc1cccc(/C=C/C(=O)Nc2ccc3c(c2)OCCO3)c1`, which activity score is on record?
The activity score was -94% (active).

With `CC1Cc2ccccc2N1C(=O)CSc1nc2ccccc2o1` (stereo unspecified) as the compound, how does the activity score read?
Its activity score is -87.9% (active).

With `O=C(Nc1cccc(Cl)c1)OCc1ccccn1` as the compound, how does the activity score read?
The activity score was -131% (active).

With `Brc1ccc(-c2nnc(-c3ccccc3)o2)o1` as the compound, how does the activity score read?
Its activity score is -63.8% (active).

Which activity score does the source give for `C/C(=N\NC(=O)c1ccccc1F)c1ccccn1` here?
Its activity score is 83%.

With `COc1ccc(C(=O)Nc2ccc(CN3CCOCC3)cc2)cc1` as the compound, how does the activity score read?
Its activity score is -86.6% (active).

Which activity score does the source give for `O=S(=O)(c1ccc(F)cc1)n1ccc(-c2cnc(-c3ccccc3)s2)n1` here?
Its activity score is -138% (active).

With `CC1CCc2sc3nc(N4CCN(CCO)CC4)n4ncnc4c3c2C1` (stereo unspecified) as the compound, how does the activity score read?
The activity score was -73.1% (active).

For `Cc1ccc(SCC(=O)c2cc(C)c(OC(=S)N(C)C)c(C)c2)cc1`, which activity score is on record?
Its activity score is -155% (active).

With `Cc1nn2cc(-c3ccc(Cl)cc3)cnc2c1Br` as the compound, how does the activity score read?
The activity score was -110% (active).

Which activity score does the source give for `COc1ccc(Cc2n[nH]c(=S)n2NC(=O)Nc2ccc(C)cc2)cc1` here?
Its activity score is -75.9% (active).

Which activity score does the source give for `Brc1ccc(-c2noc(-c3ccccc3)n2)o1` here?
Its activity score is -80.6% (active).

Which activity score does the source give for `Cc1cccc(NC(=O)c2cccc(C(F)(F)F)c2)c1` here?
Its activity score is -71.9% (active).

For `CC(C)(C)c1csc(NC2=NS(=O)(=O)c3ccccc32)n1`, which activity score is on record?
Its activity score is -127% (active).

With `N#Cc1c(NC(=O)C2CCCO2)sc2c1CCCCC2` (stereo unspecified) as the compound, how does the activity score read?
The activity score was -161% (active).

Which activity score does the source give for `Cn1c(-c2ccc(C(=O)c3ccccc3)s2)nc2ccccc21` here?
The activity score was -73.8% (active).

For `O=C(CCc1ccccc1)Nc1cccc(-c2nnc(-c3ccco3)o2)c1`, which activity score is on record?
Its activity score is -74.1% (active).

For `Cn1c(Nc2cccc(Cl)c2)nc2ccccc21`, which activity score is on record?
The activity score was -63.6% (active).

Which activity score does the source give for `Cc1ccnc(NC(=O)c2ccc(Cl)c([N+](=O)[O-])c2)c1` here?
Its activity score is -78.7% (active).

With `COc1ccc(Nc2cc(C)nc(-n3nc(C)cc3C)n2)cc1` as the compound, how does the activity score read?
Its activity score is 92.8%.

For `O=C(c1ccc(F)cc1)n1c(=S)nc2ccccn21`, which activity score is on record?
The activity score was -171% (active).

For `Cc1cccc(NC(=O)/C=C/c2ccc3c(c2)OCO3)n1`, which activity score is on record?
Its activity score is -88% (active).

Which activity score does the source give for `O=C(c1cc(-c2ccc(Cl)cc2)on1)N1CCN(c2ccccc2)CC1` here?
Its activity score is -113% (active).

Which activity score does the source give for `c1ccc(CCc2nc(-c3ccncc3)no2)cc1` here?
The activity score was -99% (active).

Which activity score does the source give for `O=C(NCc1ccccn1)c1cc(-c2ccccc2Cl)on1` here?
The activity score was -99.8% (active).

For `O=C(c1cc(COc2ccc(F)c(F)c2)on1)N1CCOCC1`, which activity score is on record?
Its activity score is -68.2% (active).

Which activity score does the source give for `CCc1cc(C(N)=O)c(NC(=O)c2ccc(OC)cc2)s1` here?
The activity score was -174% (active).

For `COc1cccc(NC(=O)C(=O)c2cn(CC(=O)N3CCOCC3)c3ccccc23)c1`, which activity score is on record?
The activity score was -77.7% (active).

With `Fc1ccccc1OCCSc1nc2ccccc2o1` as the compound, how does the activity score read?
The activity score was -139% (active).

Which activity score does the source give for `COc1ccc(-c2nc(-c3ccccc3)no2)c(OC)c1` here?
Its activity score is 68.9%.

With `Cc1ccc(C(=O)Nc2nc3ccc(Cl)cc3s2)o1` as the compound, how does the activity score read?
The activity score was -183% (active).

Which activity score does the source give for `CCn1c(CNc2ccc(OC)cc2)nnc1SCC(=O)c1ccc(OC)cc1` here?
Its activity score is -63.6% (active).

For `CC(C)n1c(O)c(N=Nc2ccccn2)c2ccccc21`, which activity score is on record?
The activity score was -76.9% (active).

With `O=C(COc1ccc(Cl)cc1)Nc1ccccc1CO` as the compound, how does the activity score read?
Its activity score is -81.1% (active).

With `O=C(NC1CC1)c1ccc(-c2ccccc2)cc1` as the compound, how does the activity score read?
The activity score was -142% (active).

For `COc1cccc(NC(=S)NCc2ccccn2)c1`, which activity score is on record?
Its activity score is -101% (active).

Which activity score does the source give for `Cc1cccc(NC(=O)COc2ccccc2C)n1` here?
The activity score was -109% (active).

With `O=C(Cc1cccc2ccccc12)NNC(=O)Nc1ccc(Cl)cc1` as the compound, how does the activity score read?
Its activity score is -112% (active).

With `CCc1cc2c(=O)c(-c3ccon3)c(N)oc2cc1OC` as the compound, how does the activity score read?
The activity score was -160% (active).
